# Legend:
# Details in all cases: concentration: 1 μM,replicates: in singlicate; n = 1
# PIP5K1A = system: PIP5K1A
# PIP5K1C = system: PIP5K1C
# PIP5K2B = system: PIP5K2B
# PIP5K2C = system: T1, PIP5K2C
# T1 construct: gene PIP4K2C
# PKAC-alpha = system: T2, PKAC-alpha
# T2 construct: gene PRKACA
# PKAC-beta = system: T3, PKAC-beta
# T3 construct: gene PRKACB
# PKMYT1 = system: PKMYT1
# PKN1 = system: PKN1
# PKN2 = system: PKN2
# PLK1 = system: PLK1
# PLK2 = system: PLK2
# PLK3 = system: PLK3
# PLK4 = system: PLK4
# PRKCD = system: PRKCD
# PRKCE = system: PRKCE
# PRKCH = system: PRKCH
# PRKCI = system: PRKCI
# PRKCQ = system: PRKCQ
# PRKD1 = system: PRKD1
# PRKD2 = system: PRKD2
# 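Note: KINOMEscan kinase panel screen.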
structure (smiles),measurement,setting,value
O=C(NOCC1CC1)c1cc(Br)c(F)c(F)c1Nc1ccc(I)cc1Cl,%Inh,PIP5K1A,4%
same,%Inh,PIP5K1C,43%
same,%Inh,PIP5K2B,4%
same,%Inh,PIP5K2C,36%
same,%Inh,PKAC-alpha,9%
same,%Inh,PKAC-beta,0%
same,%Inh,PKMYT1,0%
same,%Inh,PKN1,9%
same,%Inh,PKN2,0%
same,%Inh,PLK1,0%
same,%Inh,PLK2,0%
same,%Inh,PLK3,4%
same,%Inh,PLK4,0%
same,%Inh,PRKCD,0%
same,%Inh,PRKCE,6%
same,%Inh,PRKCH,0%
same,%Inh,PRKCI,0%
same,%Inh,PRKCQ,13%
same,%Inh,PRKD1,0%
same,%Inh,PRKD2,11%
CS(=O)(=O)c1cccc(CNc2nc(Nc3ccc4c(c3)[C@@H]3C[C@@H]4CNC3=O)ncc2C(F)(F)F)c1,%Inh,PIP5K1A,52%
same,%Inh,PIP5K1C,48%
same,%Inh,PIP5K2B,93.3%
same,%Inh,PIP5K2C,52%
same,%Inh,PKAC-alpha,0%
same,%Inh,PKAC-beta,0%
same,%Inh,PKMYT1,0%
same,%Inh,PKN1,56%
same,%Inh,PKN2,22%
same,%Inh,PLK1,0%
same,%Inh,PLK2,0%
same,%Inh,PLK3,0%
same,%Inh,PLK4,98.7%
same,%Inh,PRKCD,0%
same,%Inh,PRKCE,5%
same,%Inh,PRKCH,0%
same,%Inh,PRKCI,8%
same,%Inh,PRKCQ,14%
same,%Inh,PRKD1,22%
same,%Inh,PRKD2,28%
COc1ccc(Nc2nccc(N3CCC(NC(=O)c4cccc(C#N)c4)C3)n2)cc1 (stereo not drawn) [GSK1379730],%Inh,PIP5K1A,4%
same,%Inh,PIP5K1C,35%
same,%Inh,PIP5K2B,0%
same,%Inh,PIP5K2C,23%
same,%Inh,PKAC-alpha,12%
same,%Inh,PKAC-beta,9%
same,%Inh,PKMYT1,0%
same,%Inh,PKN1,37%
same,%Inh,PKN2,0%
same,%Inh,PLK1,0%
same,%Inh,PLK2,0%
same,%Inh,PLK3,0%
same,%Inh,PLK4,0%
same,%Inh,PRKCD,8%
same,%Inh,PRKCE,0%
same,%Inh,PRKCH,36%
same,%Inh,PRKCI,54%
same,%Inh,PRKCQ,0%
same,%Inh,PRKD1,0%
same,%Inh,PRKD2,0%
C[C@@H](Oc1cc(-n2cnc3cc(-c4cnn(C)c4)ccc32)sc1C(N)=O)c1ccccc1Cl [GSK580432],%Inh,PIP5K1A,0%
same,%Inh,PIP5K1C,38%
same,%Inh,PIP5K2B,37%
same,%Inh,PIP5K2C,3%
same,%Inh,PKAC-alpha,2%
same,%Inh,PKAC-beta,0%
same,%Inh,PKMYT1,15%
same,%Inh,PKN1,0%
same,%Inh,PKN2,72%
same,%Inh,PLK2,99.5%
same,%Inh,PLK4,64%
same,%Inh,PRKCD,23%
same,%Inh,PRKCE,1%
same,%Inh,PRKCH,0%
same,%Inh,PRKCI,46%
same,%Inh,PRKCQ,35%
same,%Inh,PRKD1,0%
same,%Inh,PRKD2,0%
O=C1NCCc2[nH]c(-c3ccncc3)cc21,%Inh,PIP5K1A,2%
same,%Inh,PIP5K1C,12%
same,%Inh,PIP5K2B,4%
same,%Inh,PIP5K2C,0%
same,%Inh,PKAC-alpha,34%
same,%Inh,PKAC-beta,32%
same,%Inh,PKMYT1,4%
same,%Inh,PKN1,77%
same,%Inh,PKN2,80%
same,%Inh,PLK2,37%
same,%Inh,PLK3,40%
same,%Inh,PLK4,30%
same,%Inh,PRKCD,27%
same,%Inh,PRKCE,59%
same,%Inh,PRKCH,58%
same,%Inh,PRKCI,18%
same,%Inh,PRKCQ,46%
same,%Inh,PRKD1,72%
same,%Inh,PRKD2,0%
NC(=O)c1ccc(-c2cc3ncnc(SCC(=O)O)c3s2)cc1,%Inh,PIP5K1A,0%
same,%Inh,PIP5K1C,93%
same,%Inh,PIP5K2B,6%
same,%Inh,PIP5K2C,72%
same,%Inh,PKAC-alpha,0%
same,%Inh,PKAC-beta,0%
same,%Inh,PKMYT1,0%
same,%Inh,PKN1,0%
same,%Inh,PKN2,4%
same,%Inh,PLK1,0%
same,%Inh,PLK2,0%
same,%Inh,PLK3,6%
same,%Inh,PLK4,56%
same,%Inh,PRKCD,0%
same,%Inh,PRKCE,0%
same,%Inh,PRKCH,0%
same,%Inh,PRKCI,0%
same,%Inh,PRKCQ,0%
same,%Inh,PRKD1,0%
same,%Inh,PRKD2,0%
C[C@@H](Oc1cc(-n2cnc3cc(-c4ccncc4)ccc32)sc1C(N)=O)c1ccccc1Cl [GSK479719],%Inh,PIP5K1A,0%
same,%Inh,PIP5K1C,58%
same,%Inh,PIP5K2B,21%
same,%Inh,PIP5K2C,29%
same,%Inh,PKAC-alpha,0%
same,%Inh,PKAC-beta,0%
same,%Inh,PKMYT1,0%
same,%Inh,PKN1,15%
same,%Inh,PKN2,44%
same,%Inh,PLK2,99.5%
same,%Inh,PLK4,29%
same,%Inh,PRKCD,0%
same,%Inh,PRKCE,18%
same,%Inh,PRKCH,12%
same,%Inh,PRKCI,0%
same,%Inh,PRKCQ,2%
same,%Inh,PRKD1,0%
same,%Inh,PRKD2,0%
FC(F)(F)c1cc(Br)cc(Nc2nccc(-c3cnn4ncccc34)n2)c1 [GW810578],%Inh,PIP5K1A,0%
same,%Inh,PIP5K1C,3%
same,%Inh,PIP5K2B,0%
same,%Inh,PIP5K2C,94.2%
same,%Inh,PKAC-alpha,17%
same,%Inh,PKAC-beta,0%
same,%Inh,PKMYT1,1%
same,%Inh,PKN1,12%
same,%Inh,PKN2,27%
same,%Inh,PLK1,9%
same,%Inh,PLK2,24%
same,%Inh,PLK3,13%
same,%Inh,PLK4,26%
same,%Inh,PRKCD,16%
same,%Inh,PRKCE,4%
same,%Inh,PRKCH,7%
same,%Inh,PRKCI,0%
same,%Inh,PRKCQ,1%
same,%Inh,PRKD1,4%
same,%Inh,PRKD2,0%
COc1cc2ncn(-c3cc(OCC4CCCCC4)c(C(N)=O)s3)c2cc1OC [GSK204559],%Inh,PIP5K1A,0%
same,%Inh,PIP5K1C,61%
same,%Inh,PIP5K2B,12%
same,%Inh,PIP5K2C,11%
same,%Inh,PKAC-alpha,9%
same,%Inh,PKAC-beta,0%
same,%Inh,PKMYT1,2%
same,%Inh,PKN1,24%
same,%Inh,PKN2,0%
same,%Inh,PLK2,99.3%
same,%Inh,PLK3,99.3%
same,%Inh,PLK4,4%
same,%Inh,PRKCD,24%
same,%Inh,PRKCE,0%
same,%Inh,PRKCH,30%
same,%Inh,PRKCI,0%
same,%Inh,PRKCQ,32%
same,%Inh,PRKD1,0%
same,%Inh,PRKD2,0%
